# Results as given in PMC5540273 (PLoS ONE, 2017).
# Columns and labels:
# Settings in all cases: concentration: 1 μM, replicates: in singlicate; n = 1
# CDK3 = system: CDK3
# CDK4-cyclinD1 = system: CDK4-cyclinD1
# CDK4-cyclinD3 = system: CDK4-cyclinD3
# CDK4 = system: CDK4
# CDK5 = system: CDK5
# CDK7 = system: CDK7
# CDK8 = system: CDK8
# CDK9 = system: CDK9
# CDKL1 = system: CDKL1
# CDKL2 = system: CDKL2
# 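Note: KINOMEscan kinase panel screen.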
SMILES,%Inh (CDK3),%Inh (CDK4-cyclinD1),%Inh (CDK4-cyclinD3),%Inh (CDK4),%Inh (CDK5),%Inh (CDK7),%Inh (CDK8),%Inh (CDK9),%Inh (CDKL1),%Inh (CDKL2)
COc1cccc(C2=C(Nc3cccc(C(=O)O)c3)C(=O)NC2=O)c1 [SB-390770],9%,9%,0%,0%,0%,0%,4%,0%,0%,24%
OCCCNc1nccc(-c2c(-c3cccc(C(F)(F)F)c3)nn3cc(C(F)(F)F)ccc23)n1 [GW630813],1%,0%,0%,29%,0%,0%,15%,0%,0%,7%
CCC(=O)c1c(-c2ccccc2)c2cc(Cl)ccc2c(=O)n1Cc1cc(S(C)(=O)=O)n(CC(N)=O)n1,0%,0%,0%,0%,0%,2%,0%,0%,23%,0%
COc1cc(Nc2nccc(N3CCC(NC(=O)C4COc5ccccc5O4)C3)n2)cc(OC)c1OC (centres unmarked) [GSK1379761],0%,52%,0%,70%,0%,57%,57%,0%,11%,11%
COc1cc2nccc(Nc3cccc(Oc4ccccc4)c3)c2cc1OC.Cl [GW284543],0%,1%,0%,30%,0%,0%,37%,0%,9%,7%
Cc1cc(Nc2nc(-c3cccc(C)n3)nc3ccccc23)ccn1 [GW872411],0%,0%,0%,0%,0%,0%,0%,0%,17%,0%
COc1cc2ncn(-c3cc(OCc4ccncc4Br)c(C(N)=O)s3)c2cc1OC [GW854278],5%,13%,0%,0%,0%,0%,15%,0%,14%,0%
CCn1c(-c2ccoc2)nc2cnccc21 [SB-733887],23%,5%,29%,0%,0%,60%,33%,0%,0%,16%
Cc1c(Cn2c(C)nn3c(=O)cc(N4CCO[C@H](C)C4)nc23)cccc1C(F)(F)F [GSK2373690],18%,0%,0%,0%,0%,0%,13%,0%,3%,24%
Cc1cccc(-c2cc(-c3c[nH]nc3-c3ccccn3)ccn2)c1 [GW679395],9%,0%,0%,0%,0%,0%,4%,0%,0%,14%
COc1ccc(-c2cc3c(C)nc(N)nc3n([C@H]3CC[C@H](OCCO)CC3)c2=O)cn1,0%,0%,0%,0%,19%,14%,0%,4%,10%,0%
CCC(=O)c1c(-c2ccccc2)c2cc(Cl)ccc2c(=O)n1Cc1cc(S(C)(=O)=O)n(CC(F)F)n1,0%,0%,0%,0%,0%,0%,0%,2%,0%,0%
Cc1ccc(-c2ccc3c(ccc4sc5c(c43)NC[C@@H](C)N=C5N(C)C)n2)cn1,0%,0%,0%,0%,0%,6%,0%,0%,0%,0%
CCc1nc(-c2cccc(C)c2)c(-c2ccncc2)s1,8%,6%,0%,0%,3%,0%,0%,7%,33%,4%
Cc1cccc(-c2nc(Nc3ccc4c(cnn4C)c3)c3ccccc3n2)n1 [GW876731],0%,0%,0%,1%,0%,11%,0%,0%,0%,23%
O=C1NC(=O)C(c2ccccc2)=C1Nc1cccc(O)c1 [SB-390534],6%,0%,0%,0%,0%,0%,0%,0%,1%,11%
O=C(Nc1ccc2c(c1)OCO2)NC1CCN(c2ccnc(NCc3ccc(F)cc3)n2)CC1 [GSK1379859],0%,0%,0%,13%,0%,0%,0%,0%,9%,13%
CCS(=O)c1ccc(-c2coc3ccc(-c4nnc(C)o4)cc23)cc1 (centres unmarked),0%,25%,0%,32%,12%,20%,5%,0%,0%,0%

SMILES,%Inh (CDK3),%Inh (CDK4-cyclinD1),%Inh (CDK4-cyclinD3),%Inh (CDK4),%Inh (CDK5),%Inh (CDK7),%Inh (CDK8),%Inh (CDK9),%Inh (CDKL1),%Inh (CDKL2)
Cc1ccccc1COc1cc(-n2cnc3cc(Cl)ccc32)sc1C(N)=O [GW813349],0%,25%,3%,0%,0%,0%,14%,0%,34%,13%
COc1ccc(CNC(=O)NC2CCN(c3ccnc(Nc4ccc(F)cc4)n3)C2)cc1 (centres unmarked) [GSK1379706],20%,52%,0%,49%,0%,4%,60%,5%,10%,31%
Fc1cccc(CSc2nnc(-c3ccc4c(c3)CCO4)o2)c1,0%,0%,17%,0%,4%,0%,0%,0%,3%,4%
COc1cc2ncn(-c3cc(OCCCc4ccccc4)c(C(N)=O)s3)c2cc1OC [GSK205189],1%,0%,0%,0%,0%,0%,4%,0%,5%,7%
Cc1nn2c(=O)cc(N3CCOCC3)nc2n1Cc1cccc(Cl)c1Cl [GSK2342769],16%,0%,0%,0%,0%,0%,0%,0%,0%,19%
C[C@@H]1CC[C@H](C(=O)NC2CCCCC2)CN1c1cc(-c2ccc3c(N)n[nH]c3c2)nc(N)n1 [GSK2291363],18%,0%,0%,14%,15%,0%,37%,0%,0%,26%
O=C(Nc1n[nH]c2nc(-c3ccccc3)c(Br)cc12)C1CC1 [SB-708998],0%,0%,0%,10%,10%,1%,0%,0%,0%,30%
CCn1c(-c2nonc2N)nc2ccccc21 [SB-693162/GW549034],48%,0%,46%,13%,12%,20%,0%,0%,8%,0%
COc1ccc(-n2cnc3c(N)ncnc32)cc1 [SKF-97236],25%,0%,0%,11%,8%,11%,0%,0%,29%,1%
CN1C(=O)C(Nc2cc(Cl)c(O)c(Cl)c2)=C(c2ccc(Cl)cc2)C1=O [SB-404321],0%,0%,0%,23%,4%,0%,41%,0%,0%,7%
CN(C)c1cc(-c2ccc3c(N)n[nH]c3c2)nc(N)n1 [GSK2219329],0%,0%,0%,0%,0%,0%,0%,0%,7%,11%
Nc1ncnc2c1ncn2-c1ccc(Cl)cc1 [AH2635],0%,0%,0%,42%,0%,0%,33%,0%,0%,6%
COC(=O)c1c(-c2ccccc2)c2cc(Br)ccc2c(=O)n1Cc1ccc(NC(=O)CCC(=O)O)cc1,5%,0%,0%,8%,0%,5%,0%,0%,1%,0%
Nc1n[nH]c2nnc(-c3ccccc3)c(-c3ccccc3)c12 [GW554060],17%,2%,0%,22%,0%,0%,14%,0%,0%,0%
Cc1nnc(-c2ccc(C)c(-c3ccc(C(=O)O)cc3)c2)o1 [GW608005],0%,0%,0%,29%,0%,0%,21%,0%,0%,6%
Cc1nnc(-c2ccc3ncn(-c4ccc(S(C)=O)cc4)c3c2)o1 (centres unmarked),4%,0%,0%,0%,13%,0%,16%,7%,20%,0%
CC(C)(C)c1ccc(C(=O)Nc2cn3cc(-c4ccccc4)ccc3n2)cc1,12%,14%,0%,0%,0%,5%,5%,6%,29%,5%
